Experimental data reported in PubChem BioAssay (NCI).
About 79,000 compounds went through this panel and 15% of them were active in at least one assay; those are over-represented in the sample as a whole. Calls of active or inactive are those of the source. No stated cut-off is given here; in the data, active means growth inhibition above about 70%; inactive means the rest.

Columns and labels:
[1] = NCI Yeast Anticancer Drug Screen. Data for the rad52 strain (AID 147);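 further: 0% = growth of vehicle-treated control cultures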; conditions: S. cerevisiae rad52 mutant growth inhibition, active compounds read high
How it was run: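 Read-out: growth inhibition versus vehicle-treated controls. Cells were a DNA repair-deficient yeast strain treated with compounds.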

[2] = NCI Yeast Anticancer Drug Screen. Data for the wt1 strain (AID 149);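 further: 0% = growth of vehicle-treated wt1 cultures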; conditions: S. cerevisiae wt1 strain (SPY 50644) growth inhibition, active compounds read high
How it was run: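 Measured: growth of wt1 yeast under compound versus vehicle treatment, reported as inhibition.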

[3] = NCI Yeast Anticancer Drug Screen. Data for the rad50EPP+ strain (AID 151);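 further: 0% = growth of vehicle-treated control cultures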; conditions: S. cerevisiae rad50 mutant strain, active compounds read high
How it was run: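 Growth inhibition read against vehicle controls in rad50EPP+ yeast, a strain altered in DNA damage repair, after compound exposure.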

[4] = NCI Yeast Anticancer Drug Screen. Data for the mgt1 strain (AID 153); conditions: S. cerevisiae mgt1 mutant growth inhibition, active compounds read high
How it was run: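 mgt1 yeast grown with test compound; read-out is growth inhibition versus vehicle-treated cultures.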

[5] = NCI Yeast Anticancer Drug Screen. Data for the rad50 strain (AID 155);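 further: 0% = growth of vehicle-only cultures of the same strain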; conditions: S. cerevisiae rad50 strain growth inhibition, active compounds read high
How it was run: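 Growth of the mutant yeast was measured after compound exposure and referenced to vehicle-treated cultures.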

[6] = NCI Yeast Anticancer Drug Screen. Data for the mec2-1 strain (AID 157); conditions: S. cerevisiae mec2-1 strain, active compounds read high
How it was run: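 Yeast mec2-1 mutant treated with compound. Readout: growth inhibition vs vehicle controls.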

[7] = NCI Yeast Anticancer Drug Screen. Data for the rad14 strain (AID 159);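 further: 0% = growth of vehicle-treated control cultures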; conditions: S. cerevisiae rad14 strain growth inhibition, active compounds read high
How it was run: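 Here, inhibition of yeast growth was measured after compound exposure, using a strain with a genetic defect in DNA damage repair and vehicle-treated cultures as the reference.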

[8] = NCI Yeast Anticancer Drug Screen. Data for the sgs1 mgt1 strain (AID 161);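 further: 0% = growth of cultures given vehicle only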; conditions: S. cerevisiae sgs1 mgt1 strain, active compounds read high
How it was run: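 Mutant yeast exposed to compound; growth scored against vehicle-only wells.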

[9] = NCI Yeast Anticancer Drug Screen. Data for the CLN2oe strain (AID 163);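 further: 0% = growth of vehicle-only control cultures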; conditions: S. cerevisiae CLN2oe strain, active compounds read high
How it was run: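 Read-out: yeast growth inhibition, expressed relative to vehicle-only controls. The strain bears an engineered cell-cycle alteration.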

[10] = NCI Yeast Anticancer Drug Screen. Data for the cln2 rad14 strain (AID 165);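 further: 0% = growth equal to vehicle treated cultures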; conditions: S. cerevisiae cln2 rad14 strain, active compounds read high
How it was run: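 cln2 rad14 yeast strain; compound exposure; growth inhibition read vs vehicle controls.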

[11] = NCI Yeast Anticancer Drug Screen. Data for the bub3 strain (AID 167); conditions: S. cerevisiae bub3 mutant strain, active compounds read high
How it was run: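 Whole-cell yeast assay. The mutant strain was incubated with compounds, and growth inhibition was determined by comparison with vehicle-treated cells.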

[12] = NCI Yeast Anticancer Drug Screen. Data for the wt2 strain (AID 169);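 further: 0% = growth of vehicle-treated yeast cultures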; conditions: S. cerevisiae wt2 strain growth inhibition, active compounds read high
How it was run: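 Read-out: growth inhibition versus vehicle-treated control cultures after compound exposure of the yeast strain.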

[13] = NCI Yeast Anticancer Drug Screen. Data for the mlh1 strain (AID 171);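 further: 0% = growth of vehicle-treated control cultures of the same strain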; conditions: S. cerevisiae mlh1 strain growth inhibition, active compounds read high
How it was run: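 Read-out: growth inhibition versus vehicle controls. Strain: engineered yeast with a defined DNA repair or cell cycle defect, compound-treated.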

[14] = NCI Yeast Anticancer Drug Screen. Data for the sgs1 strain (AID 173);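 further: 0% = growth of vehicle-only control cultures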; conditions: S. cerevisiae sgs1 mutant, active compounds read high
How it was run: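 Read-out: yeast growth inhibition relative to vehicle controls, following compound exposure of a strain with a defined DNA repair/cell cycle alteration.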

[15] = NCI Yeast Anticancer Drug Screen. Data for the mlh1 rad18 strain (AID 175); conditions: S. cerevisiae mlh1 rad18 strain growth inhibition, active compounds read high
How it was run: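 Yeast w/ defined DNA-repair lesions; compound exposure; growth vs vehicle controls → % inhibition.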

[16] = NCI Yeast Anticancer Drug Screen. Data for the rad18 strain (AID 177); conditions: S. cerevisiae rad18 mutant growth inhibition, active compounds read high
How it was run: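 Readout: growth inhibition vs vehicle controls. Cells: genetically altered yeast strain, DNA repair defect.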

[17] = at 5.0 µM (retest, dose inferred, filed as 0.5)
[18] = at 50.0 µM (retest, dose inferred, filed as 5.0)

Measured: growth inhibition

CC/C(=C(\c1ccccc1)c1ccc(OCC[N+](C)(C)C)cc1)c1ccccc1
inactive: [1]; at 1.2 µM 0% | [1]; at 3.7 µM 68% | [2]; at 1.2 µM -4% | [2]; at 3.7 µM 12% | [3]; at 1.2 µM 3% | [3]; at 3.7 µM 18% | [4]; at 1.2 µM -1% | [4]; at 3.7 µM 55% | [5]; at 1.2 µM 7% | [6]; at 1.2 µM -6% | [6]; at 3.7 µM 33% | [6]; [17] 31% | [6]; [18] 31% | [7]; at 1.2 µM 0% | [9]; at 1.2 µM -7% | [9]; at 3.7 µM 10% | [10]; [17] 21% | [10]; [18] 21% | [11]; at 1.2 µM -3% | [11]; at 3.7 µM 36% | [11]; [17] 22% | [11]; [18] 22% | [12]; at 1.2 µM -2% | [12]; at 3.7 µM 55% | [13]; at 1.2 µM -7% | [14]; at 1.2 µM -7% | [14]; at 3.7 µM 65% | [15]; [17] 27% | [15]; [18] 27% | [16]; at 1.2 µM 3%
active: [1]; at 11.0 µM 99% | [1]; at 33.0 µM 99% | [1]; at 100.0 µM 99% | [2]; at 11.0 µM 98% | [2]; at 33.0 µM 99% | [2]; at 100.0 µM 99% | [3]; at 11.0 µM 94% | [3]; at 33.0 µM 98% | [3]; at 100.0 µM 99% | [4]; at 11.0 µM 99% | [4]; at 33.0 µM 99% | [4]; at 100.0 µM 99% | [5]; at 3.7 µM 85% | [5]; [17] 70% | [5]; at 11.0 µM 97% | [5]; at 33.0 µM 98% | [5]; [18] 70% | [5]; at 50.0 µM 90% | [5]; at 100.0 µM 99% | [6]; at 11.0 µM 99% | [6]; at 33.0 µM 99% | [6]; at 50.0 µM 93% | [6]; at 100.0 µM 99% | [7]; at 3.7 µM 88% | [7]; at 11.0 µM 99% | [7]; at 33.0 µM 99% | [7]; at 100.0 µM 99% | [8]; [17] 74% | [8]; [18] 74% | [8]; at 50.0 µM 91.3% | [9]; at 11.0 µM 98% | [9]; at 33.0 µM 99% | [9]; at 100.0 µM 99% | [10]; at 50.0 µM 91% | [11]; at 11.0 µM 99% | [11]; at 33.0 µM 99% | [11]; at 50.0 µM 91.5% | [11]; at 100.0 µM 99% | [12]; at 11.0 µM 99% | [12]; at 33.0 µM 99% | [12]; at 100.0 µM 99% | [13]; at 3.7 µM 70% | [13]; at 11.0 µM 99% | [13]; at 33.0 µM 99% | [13]; at 100.0 µM 99% | [14]; at 11.0 µM 99% | [14]; at 33.0 µM 99% | [14]; at 100.0 µM 99% | [15]; at 50.0 µM 90.1% | [16]; at 3.7 µM 86% | [16]; at 11.0 µM 99% | [16]; at 33.0 µM 99% | [16]; at 100.0 µM 99%

CCCCCCCCNCCCCCCCC
active: [1]; at 11.0 µM 76% | [1]; at 33.0 µM 99% | [1]; at 100.0 µM 99% | [2]; at 33.0 µM 96% | [2]; at 100.0 µM 99% | [3]; at 33.0 µM 92% | [3]; at 100.0 µM 99% | [4]; at 11.0 µM 97% | [4]; at 33.0 µM 100% | [4]; at 100.0 µM 100% | [5]; at 11.0 µM 96% | [5]; at 33.0 µM 98% | [5]; [18] 99% | [5]; at 50.0 µM 99.5% | [5]; at 100.0 µM 98% | [6]; at 11.0 µM 77% | [6]; at 33.0 µM 98% | [6]; [18] 100% | [6]; at 50.0 µM 99.7% | [6]; at 100.0 µM 98% | [7]; at 3.7 µM 82% | [7]; at 11.0 µM 97% | [7]; at 33.0 µM 98% | [7]; at 100.0 µM 98% | [8]; [17] 82% | [8]; [18] 100% | [8]; at 50.0 µM 99.5% | [9]; at 33.0 µM 97% | [9]; at 100.0 µM 97% | [10]; [18] 100% | [10]; at 50.0 µM 99.1% | [11]; [17] 74% | [11]; at 11.0 µM 95% | [11]; at 33.0 µM 98% | [11]; [18] 99% | [11]; at 50.0 µM 99.5% | [11]; at 100.0 µM 99% | [12]; at 11.0 µM 76% | [12]; at 33.0 µM 99% | [12]; at 100.0 µM 99% | [13]; at 11.0 µM 96% | [13]; at 33.0 µM 99% | [13]; at 100.0 µM 100% | [14]; at 11.0 µM 94% | [14]; at 33.0 µM 97% | [14]; at 100.0 µM 97% | [15]; [17] 80% | [15]; [18] 99% | [15]; at 50.0 µM 99.3% | [16]; at 11.0 µM 91% | [16]; at 33.0 µM 99% | [16]; at 100.0 µM 95%
inactive: [1]; at 1.2 µM 4% | [1]; at 3.7 µM 18% | [2]; at 1.2 µM 0% | [2]; at 3.7 µM 2% | [2]; at 11.0 µM 29% | [3]; at 1.2 µM 1% | [3]; at 3.7 µM -1% | [3]; at 11.0 µM 24% | [4]; at 1.2 µM 12% | [4]; at 3.7 µM 29% | [5]; at 1.2 µM 6% | [5]; at 3.7 µM 3% | [5]; [17] 67% | [6]; at 1.2 µM 2% | [6]; at 3.7 µM 13% | [6]; [17] 9% | [7]; at 1.2 µM 50% | [9]; at 1.2 µM 13% | [9]; at 3.7 µM 21% | [9]; at 11.0 µM 60% | [10]; [17] 65% | [11]; at 1.2 µM 33% | [11]; at 3.7 µM 49% | [12]; at 1.2 µM 0% | [12]; at 3.7 µM 17% | [13]; at 1.2 µM 6% | [13]; at 3.7 µM 20% | [14]; at 1.2 µM 11% | [14]; at 3.7 µM 30% | [16]; at 1.2 µM 14% | [16]; at 3.7 µM 38%
